{"source": "paper PMC11995724", "about": "“Antibiotic target discovery by integrated phenotypic and activity-based profiling of electrophilic fragments” (Cell chemical biology, 2025)", "note": "Hit rate of the full screen: of about 3,200 compounds, about 75 (2%) showed an effect of 50% or more. The sample holds strong results, similar compounds and a random draw of the others, so the mix is not that of the screen.", "data": [{"system": "T1, S. aureus MSSA476", "T1 construct": "MSSA476", "parameters": "species or system S. aureus MSSA476 (TSB) or V. cholerae SAD30 (LB); 384-well bacterial growth screen at 25 uM, OD600 relative to DMSO control", "settings": "relative growth, OD600, TSB; 25 µM; inhibitor", "units": {"% of control remaining": "%"}, "values": [{"smiles": "C=CC(=O)NCc1oc(CC)nc1C", "note": "[3-P15, N-[(2-ethyl-4-methyl-1,3-oxazol-5-yl)methyl]prop-2-enamide]", "% of control remaining": 86.7218}, {"smiles": "C=CC(=O)Nc1cc(NC(=O)C2CCC2)ccc1F", "note": "[2-E10, N-[4-fluoro-3-(prop-2-enamido)phenyl]cyclobutanecarboxamide]", "% of control remaining": 111.749}, {"smiles": "Cc1csc(-n2c(C)cc(C(=O)CCl)c2C)n1", "note": "[10-G05, 2-chloro-1-[2,5-dimethyl-1-(4-methyl-1,3-thiazol-2-yl)-1H-pyrrol-3-yl]ethan-1-one]", "% of control remaining": 121.563}, {"smiles": "C=CC(=O)N1CCC(C(=O)Nc2cccc(NC(=O)C(C)C)c2)CC1", "note": "[3-F05, N-[3-(2-methylpropanamido)phenyl]-1-(prop-2-enoyl)piperidine-4-carboxamide]", "% of control remaining": 95.0805}, {"smiles": "COc1ccc(C2=NN(C(=O)CCl)C(c3cccc(F)c3)C2)cc1", "note": "(centres unmarked) [6-P04, 2-chloro-1-[5-(3-fluorophenyl)-3-(4-methoxyphenyl)-4,5-dihydro-1H-pyrazol-1-yl]ethan-1-one]", "% of control remaining": 145.463}, {"smiles": "COc1ccc(-c2csc(NC(=O)CCl)n2)c(O)c1", "note": "[4-A11, 2-chloro-N-[4-(2-hydroxy-4-methoxyphenyl)-1,3-thiazol-2-yl]acetamide]", "% of control remaining": 1.1434}, {"smiles": "COc1ccc(N2C(=O)C=CC2=O)c([N+](=O)[O-])c1", "note": "[10-L11, 1-(4-methoxy-2-nitrophenyl)-2,5-dihydro-1H-pyrrole-2,5-dione]", "% of control remaining": 100}, {"smiles": "CCC(=O)N1CCc2cc(C(=O)CCl)ccc21", "note": "[10-C22, 1-[5-(2-chloroacetyl)-2,3-dihydro-1H-indol-1-yl]propan-1-one]", "% of control remaining": 125.938}, {"smiles": "C=CC(=O)Nc1cccc(-c2nc(COC)no2)c1C", "note": "[1-J08, N-{3-[3-(methoxymethyl)-1,2,4-oxadiazol-5-yl]-2-methylphenyl}prop-2-enamide]", "% of control remaining": 101.626}, {"smiles": "O=C1C=CC(=O)N1c1ccccc1Sc1ccccc1", "note": "[10-K12, 1-[2-(phenylsulfanyl)phenyl]-2,5-dihydro-1H-pyrrole-2,5-dione]", "% of control remaining": 129.063}, {"smiles": "C=CC(=O)NCC1=NOCC1", "note": "[3-G16, N-[(4,5-dihydro-1,2-oxazol-3-yl)methyl]prop-2-enamide]", "% of control remaining": 95.7771}, {"smiles": "CC(Cl)C(=O)NCCc1nnc2n1CCCCC2", "note": "(centres unmarked) [7-D09, 2-chloro-N-(2-{5H,6H,7H,8H,9H-[1,2,4]triazolo[4,3-a]azepin-3-yl}ethyl)propanamide]", "% of control remaining": 92.3077}, {"smiles": "CC(=O)c1cccc(S(=O)(=O)N2CCN(C(=O)CCl)CC2)c1", "note": "[4-F05, 1-[4-(3-acetylbenzenesulfonyl)piperazin-1-yl]-2-chloroethan-1-one]", "% of control remaining": 105.574}, {"smiles": "COc1cc(C)c(C=C(C#N)C(=O)Nc2ccc(C)cc2)cc1C(C)C", "note": "[9-C04, 2-cyano-3-[4-methoxy-2-methyl-5-(propan-2-yl)phenyl]-N-(4-methylphenyl)prop-2-enamide]", "% of control remaining": 99.176}, {"smiles": "C/C(O)=C(\\C#N)C(=O)Nc1ccc(-c2ccccc2Cl)cc1", "note": "[9-P22, (2Z)-N-{2'-chloro-[1,1'-biphenyl]-4-yl}-2-cyano-3-hydroxybut-2-enamide]", "% of control remaining": 50.9363}, {"smiles": "N#CC(=Cc1c(F)c(F)c(F)c(F)c1F)C(=O)NC1CCCCC1", "note": "[8-O15, 2-cyano-N-cyclohexyl-3-(2,3,4,5,6-pentafluorophenyl)prop-2-enamide]", "% of control remaining": 32.5311}, {"smiles": "CC(Cl)C(=O)N1CCNC(=O)C1Cc1nc2ccccc2o1", "note": "(centres unmarked) [6-P03, 3-[(1,3-benzoxazol-2-yl)methyl]-4-(2-chloropropanoyl)piperazin-2-one]", "% of control remaining": 97.3171}, {"smiles": "CC(Cl)C(=O)N1CCN(C(C)c2cccc(C#N)c2)CC1", "note": "(centres unmarked) [7-P22, 3-{1-[4-(2-chloropropanoyl)piperazin-1-yl]ethyl}benzonitrile]", "% of control remaining": 115.542}, {"smiles": "C=CC(=O)Nc1ccccc1CCC(N)=O", "note": "[1-A18, N-[2-(2-carbamoylethyl)phenyl]prop-2-enamide]", "% of control remaining": 117.099}, {"smiles": "Cc1ccccc1-n1c(C)cc(C(=O)CCl)c1C", "note": "[10-H20, 2-chloro-1-[2,5-dimethyl-1-(2-methylphenyl)-1H-pyrrol-3-yl]ethan-1-one]", "% of control remaining": 118.75}, {"smiles": "CC(NC(=O)C(C#N)=Cc1cccc(Cl)c1Cl)c1ccccc1", "note": "(stereo not drawn) [9-N04, 2-cyano-3-(2,3-dichlorophenyl)-N-(1-phenylethyl)prop-2-enamide]", "% of control remaining": 0.5993}, {"smiles": "CCn1cc(S(=O)(=O)N2CCSSCC2)cn1", "note": "[10-N19, 5-[(1-ethyl-1H-pyrazol-4-yl)sulfonyl]-1,2,5-dithiazepane]", "% of control remaining": 97.1875}, {"smiles": "COc1cccc(N2C(=O)C=CC2=O)c1", "note": "[10-K03, 1-(3-methoxyphenyl)-2,5-dihydro-1H-pyrrole-2,5-dione]", "% of control remaining": 124.375}, {"smiles": "O=C(CCl)NC(=O)c1ccc(OC(F)F)cc1", "note": "[5-J22, N-(2-chloroacetyl)-4-(difluoromethoxy)benzamide]", "% of control remaining": 106.011}, {"smiles": "Cc1nn(CC(C)C)c(Cl)c1C1CCCN1C(=O)C(C)Cl", "note": "(centres unmarked) [7-P19, 2-chloro-1-{2-[5-chloro-3-methyl-1-(2-methylpropyl)-1H-pyrazol-4-yl]pyrrolidin-1-yl}propan-1-one]", "% of control remaining": 108.32}, {"smiles": "N#CC(=Cc1sc2ccccc2c1Cl)C(=O)NC1CC1", "note": "[9-C18, 3-(3-chloro-1-benzothiophen-2-yl)-2-cyano-N-cyclopropylprop-2-enamide]", "% of control remaining": 110.262}]}]}
